The values that follow come from PubChem BioAssay (NCATS).

Records with an inconclusive call do not appear. Where a call stands in place of a potency, no number is given. A number with no mark means an inactive call. The source made the active and inactive calls. Calls come from the whole dose curve; as a rule, active = well fitted cell-killing curve with a large enough effect; inconclusive = small, poorly fitted or top-dose-only effect; inactive = flat fitted curve, though single readings scatter.
Potency is the fitted concentration of half-maximal effect.

This experiment is described as follows: qHTS of pediatric cancer cell lines to identify multiple opportunities for drug repurposing: Primary screen for TC32 cells (AID 1347089). Note: nearly all actives have a fitted effect of over 60% in size. To be noted: TC32 Ewing sarcoma viability, CellTiter-Glo luminescence, 48 h; series mostly up to 45.8 µM. Put shortly:
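TC32 cells, 500-1,000/well in growth medium, compound-treated 48 h at 37 °C; viability from CellTiter-Glo luminescence. Primary screen: MIPE 11-point (0.78 nM–46 µM final), NPC 8-point (0.59 nM–46 µM final); confirmatory at 11-point dilutions.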
For `CCCCCCCCCCCCc1ccc(S(=O)(=O)Nc2nncs2)cc1`, the Potency entry is “inactive”. Same read-out and setting: the same measure for `C[C@@]12C[C@@]3(O)O[C@@H](O1)[C@]1(COC(=O)c4ccccc4)[C@@H]3C[C@@]12O[C@@H]1O[C@H](CO)[C@@H](O)[C@H](O)[C@@H]1O`: “inactive”; for `C=C1C[C@@]2(O)O[C@@]3(C[C@H]2C(C)C)[C@H](C)CC[C@H]13`: “inactive”.

With `Cc1cnc(Nc2ccc(N3CCN(C)CC3)cc2)nc1Nc1cccc(S(=O)(=O)NC(C)(C)C)c1`, the Potency was 10.4 µM (active). On to `O=c1[nH]c(=O)n([C@H]2C[C@@H](O)[C@@H](CO)O2)cc1C=CBr`, for which the Potency result was “inactive”. On the same count and under the same terms, the same measure for `CC(=O)C1=C(O)C=C2Oc3c(C(C)=O)c(O)c(C)c(O)c3C2(C)C1=O` (configuration not stated): “inactive”; for `CC(C)N(CC[C@H](c1ccccc1)c1cc(CO)ccc1O)C(C)C`: “inactive”. Regarding `COc1ccc([C@@H]2CNC(=O)C2)cc1OC1CCCC1`, the Potency entry is “inactive”.

With `CNC(=O)Nc1ccc(-c2nc(N3CC4CCC(C3)O4)c3cnn(C4CCC5(CC4)OCCO5)c3n2)cc1`, the Potency is 0.0262 µM (active).

Turning to `CC(=O)N[C@H]1[C@@H]([C@H](O)[C@H](O)CO)OC(C(=O)O)=C[C@@H]1N=C(N)N`, the Potency entry was “inactive”. Turning to `CON=C(C(=O)N[C@@H]1C(=O)N2C(C(=O)O)=C(CSC(=O)c3ccco3)CS[C@H]12)c1csc(N)n1`, the Potency entry was “inactive”.

Regarding `CC(=O)O[C@H]1C[C@@H]2CC[C@H]3[C@H]4C[C@H]([N+]5(C)CCCCC5)[C@@H](OC(C)=O)[C@@]4(C)CC[C@@H]3[C@@]2(C)C[C@H]1[N+]1(C)CCCCC1`, the Potency entry is “inactive”. On the same count and under the same terms, the value for `Cc1ccc2nc(NCCN)c3ncc(C)n3c2c1` was 23.4 µM (active). For `CCc1cc(C(C)=NOCc2ccc(C3CCCCC3)c(C(F)(F)F)c2)ccc1CN1CC(C(=O)O)C1`, the Potency entry is “inactive”. Still for that read-out and setting: the same measure for `Cc1cn([C@@H]2O[C@H](CO)[C@@H](O)[C@H]2F)c(=O)[nH]c1=O`: “inactive”; for `O=C(Nc1ccc(Oc2ccnc3[nH]ccc23)c(F)c1)c1cccn(-c2ccc(F)cc2)c1=O`: “inactive”. Still for that read-out and setting: the value for `CC1(C)O[C@@H]2C[C@H]3[C@@H]4CCC5=CC(=O)C=C[C@]5(C)[C@@H]4[C@@H](O)C[C@]3(C)[C@]2(C(=O)CO)O1` was “inactive”; that for `Cc1cc(C(=O)NOCCO)c(Nc2ccc(I)cc2F)n(C)c1=O` was “inactive”; that for `OCc1ccccc1O[C@@H]1O[C@H](CO)[C@H](O)[C@H](O)[C@H]1O` was “inactive”. The same measure, in the same setting: the same measure for `Cc1ccccc1C(=O)Nc1ccc(C(=O)N2CCCC(O)c3cc(Cl)ccc32)c(C)c1` (configuration not stated): “inactive”.

Turning to `COc1ccc(Nc2cc(-c3cnc(N)nc3)nc(N3CCOCC3)n2)cn1`, the Potency was 4.66 µM (active). In the case of `O=C(O)CCCCC(CCSCc1ccccc1)SCc1ccccc1` (configuration not stated), the Potency entry was “inactive”.

Take `Cc1noc(-c2ccc(CSCCC(=O)O)cc2)c1NC(=O)OC(C)c1ccccc1Cl` (configuration not stated): the Potency result was “inactive”.

Consider `CCCCC(=O)O[C@]1(C(=O)CO)[C@@H](C)C[C@H]2[C@@H]3CCC4=CC(=O)C=C[C@]4(C)[C@@]3(F)[C@@H](O)C[C@@]21C`, for which the Potency result was “inactive”. Still for that read-out and setting: the same measure for `COc1cc(C)c(C=CC(C)=CC=CC(C)=CC(=O)O)c(C)c1C`: “inactive”.

On to `C[N+]1(C)[C@@H]2C[C@@H](OC(=O)C(O)(c3cccs3)c3cccs3)C[C@H]1[C@@H]1O[C@@H]12`, for which the Potency entry is “inactive”. On the same count and under the same terms, the value for `CC1(C)[C@H](O[C@H]2O[C@H](C(=O)O)[C@@H](O)[C@H](O)[C@H]2O[C@@H]2O[C@H](C(=O)O)[C@@H](O)[C@H](O)[C@H]2O)CC[C@@]2(C)[C@H]1CC[C@]1(C)[C@H]2C(=O)C=C2[C@H]3C[C@@](C)(C(=O)O)CC[C@]3(C)CC[C@]21C` was “inactive”. `C[C@H](O)[C@@H]1C(=O)N2C(C(=O)O)=C(S[C@@H]3CN[C@H](CNS(N)(=O)=O)C3)[C@@H](C)[C@@H]12`: the Potency entry was “inactive”. Regarding `CN[C@H]1[C@@H](O)[C@@H]2O[C@@H]3O[C@H](C)CC(=O)[C@]3(O)O[C@@H]2[C@@H](NC)[C@H]1O`, the Potency is 13.1 µM (active). For the compound `NC1=N[C@H]2[C@H](CS[C@H]2CCCCC(=O)O)N1`, the Potency entry is “inactive”.

Regarding `COC(=O)[C@@H]1CC2=CC(=O)CC[C@]2(C)[C@@]23O[C@@H]2C[C@@]2(C)[C@H](CC[C@@]24CCC(=O)O4)[C@@H]13`, the Potency entry is “inactive”.

For the compound `O=C(C[C@@H]1CC=CCCC(=O)O[C@H](c2ccccc2)CNC1=O)NCc1ccc(Cl)cc1`, the Potency entry was “inactive”. The same measure, in the same setting: the value for `CON=C(C(=O)N[C@@H]1C(=O)N2C(C(=O)O)=C(Cn3ccc(=N)n3CCO)CS[C@H]12)c1csc(N)n1` was “inactive”. Take `CCN1CCN(C(=O)N[C@H](C(=O)N[C@@H]2C(=O)N3C(C(=O)O)=C(CSc4nnnn4C)CS[C@@H]23)c2ccc(O)cc2)C(=O)C1=O`: the activity change, negative = cytotoxic was 13.6% [at 9.17 µM]. As for `OC[C@@H](O)[C@@H](O)[C@H](O)[C@@H](O)CO`, the Potency entry is “inactive”. Regarding `C=Cc1c(C)c2cc3nc(cc4[nH]c(cc5nc(cc1[nH]2)C(C)=C5CCC(=O)O)c(CCC(=O)OC)c4C)[C@@]1(C)C3=CC=C(C(=O)OC)[C@H]1C(=O)OC`, the Potency was 5.87 µM (active). Turning to `COc1ccc2cc([S+]([O-])Cc3ncc(C)c(OC)c3C)nc2c1`, the Potency result is “inactive”.
